Several values for one entry are separate records, joined by “and”; a condition that tells them apart may be missing. Equal values may be shown once. Some compounds were tested as several samples or in several runs, with calls that do not always agree. Activity calls are given as the source filed them.
Key:
[1] = tested on: PRMT1 (protein arginine N-methyltransferase 1); assay: PRMT1 binders on small-molecule microarrays, primary screen, biochemical, small-molecule microarray, 635 nm fluorescence (AID 1088); settings: small-molecule microarray binding, higher = more signal;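 note: binding of Prmt1 protein to compounds spotted on small-molecule microarray slides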
[2] = yeast growth modulation, basal conditions, primary screen, YJM789 clinical isolate, OD600, 24 h (AID 1089);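 note: growth of clinical yeast isolate S. cerevisiae YJM 789 seeded 1000 cells per well; test concentration not given here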; settings: S. cerevisiae YJM789 growth, higher = more signal, called active from +8 up or from −8 down
[3] = fission yeast growth modulation, primary screen, strain 972, OD600, 24 h, no modulator (AID 1090);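 note: basal condition with compound alone and no growth modifier present; test concentration not given here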; settings: S. pombe 972 growth, higher = more signal, called active from +8 up or from −8 down
[4] = S. cerevisiae growth modulation with rapamycin, primary screen, strain BY4716, OD600, 96 h (AID 1091); settings: higher = more signal, called active from +8 up or from −8 down; note: test concentration not given here
[5] = molecular target: Torsin-1A-interacting protein 2 (Homo sapiens) (UniProt Q8NFQ8); assay: LULL1 binders on small-molecule microarray, primary screen, cell lysate, human LULL1 lysate, 635/667 nm fluorescence (AID 1092); settings: hLULL1 lysate binding, 635 nm fluorescence, higher = more signal;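 note: probe is lysate of COS7 cells overexpressing human LULL1; score merges per-feature 667 nm fluorescence with signal-to-noise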
Chain of Torsin-1A-interacting protein 2 (Homo sapiens) (Q8NFQ8 whole entry, looked up): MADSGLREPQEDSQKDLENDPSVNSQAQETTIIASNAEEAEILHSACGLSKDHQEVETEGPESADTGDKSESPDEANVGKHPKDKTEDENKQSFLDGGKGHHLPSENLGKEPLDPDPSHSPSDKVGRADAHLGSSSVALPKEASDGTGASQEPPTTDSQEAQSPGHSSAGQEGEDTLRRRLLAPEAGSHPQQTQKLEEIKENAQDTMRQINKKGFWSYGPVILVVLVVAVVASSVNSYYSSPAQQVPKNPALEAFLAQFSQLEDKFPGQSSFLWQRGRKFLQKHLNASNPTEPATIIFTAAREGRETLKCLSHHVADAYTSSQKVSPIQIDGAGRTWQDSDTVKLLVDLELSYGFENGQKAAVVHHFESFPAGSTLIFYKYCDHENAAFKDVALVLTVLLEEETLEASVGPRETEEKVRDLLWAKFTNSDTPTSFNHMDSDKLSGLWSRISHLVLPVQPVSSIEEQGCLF

[6] = E. coli growth modulation, two-sided OD650, primary screen, E. coli filamentation project, strain DRC41, 24 h (AID 1093); settings: OD650, 24 h, higher = more signal, called active from +8 up or from −8 down;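 note: MC1000 strain lacking acrAB efflux and sulA so SOS filamentation is blocked; test concentration not given here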
[7] = small-molecule microarray binders of probe aLefty2, primary screen, biochemical, biotinylated probe, 635/667 nm fluorescence (AID 1094); settings: higher = more signal;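 note: score merges spot fluorescence near 667 nm with spot signal-to-noise ratio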
[8] = tested on: Noggin (protein binding on small-molecule microarray); assay: Noggin binders on small-molecule microarray, primary screen, biochemical, 635/667 nm fluorescence (AID 1095); settings: 635 nm fluorescence, higher = more signal;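 note: score merges 667 nm feature fluorescence with signal to noise over triplicate slides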
[9] = molecular target: Neurogenic locus notch homolog protein 3 (Homo sapiens) (UniProt Q9UM47); assay: NOTCH3 binders on small-molecule microarray, primary screen, biochemical, 635/667 nm fluorescence (AID 1096); settings: NOTCH3 binding, 635 nm fluorescence, higher = more signal
Chain of Neurogenic locus notch homolog protein 3 (Homo sapiens) (Q9UM47 whole entry, looked up): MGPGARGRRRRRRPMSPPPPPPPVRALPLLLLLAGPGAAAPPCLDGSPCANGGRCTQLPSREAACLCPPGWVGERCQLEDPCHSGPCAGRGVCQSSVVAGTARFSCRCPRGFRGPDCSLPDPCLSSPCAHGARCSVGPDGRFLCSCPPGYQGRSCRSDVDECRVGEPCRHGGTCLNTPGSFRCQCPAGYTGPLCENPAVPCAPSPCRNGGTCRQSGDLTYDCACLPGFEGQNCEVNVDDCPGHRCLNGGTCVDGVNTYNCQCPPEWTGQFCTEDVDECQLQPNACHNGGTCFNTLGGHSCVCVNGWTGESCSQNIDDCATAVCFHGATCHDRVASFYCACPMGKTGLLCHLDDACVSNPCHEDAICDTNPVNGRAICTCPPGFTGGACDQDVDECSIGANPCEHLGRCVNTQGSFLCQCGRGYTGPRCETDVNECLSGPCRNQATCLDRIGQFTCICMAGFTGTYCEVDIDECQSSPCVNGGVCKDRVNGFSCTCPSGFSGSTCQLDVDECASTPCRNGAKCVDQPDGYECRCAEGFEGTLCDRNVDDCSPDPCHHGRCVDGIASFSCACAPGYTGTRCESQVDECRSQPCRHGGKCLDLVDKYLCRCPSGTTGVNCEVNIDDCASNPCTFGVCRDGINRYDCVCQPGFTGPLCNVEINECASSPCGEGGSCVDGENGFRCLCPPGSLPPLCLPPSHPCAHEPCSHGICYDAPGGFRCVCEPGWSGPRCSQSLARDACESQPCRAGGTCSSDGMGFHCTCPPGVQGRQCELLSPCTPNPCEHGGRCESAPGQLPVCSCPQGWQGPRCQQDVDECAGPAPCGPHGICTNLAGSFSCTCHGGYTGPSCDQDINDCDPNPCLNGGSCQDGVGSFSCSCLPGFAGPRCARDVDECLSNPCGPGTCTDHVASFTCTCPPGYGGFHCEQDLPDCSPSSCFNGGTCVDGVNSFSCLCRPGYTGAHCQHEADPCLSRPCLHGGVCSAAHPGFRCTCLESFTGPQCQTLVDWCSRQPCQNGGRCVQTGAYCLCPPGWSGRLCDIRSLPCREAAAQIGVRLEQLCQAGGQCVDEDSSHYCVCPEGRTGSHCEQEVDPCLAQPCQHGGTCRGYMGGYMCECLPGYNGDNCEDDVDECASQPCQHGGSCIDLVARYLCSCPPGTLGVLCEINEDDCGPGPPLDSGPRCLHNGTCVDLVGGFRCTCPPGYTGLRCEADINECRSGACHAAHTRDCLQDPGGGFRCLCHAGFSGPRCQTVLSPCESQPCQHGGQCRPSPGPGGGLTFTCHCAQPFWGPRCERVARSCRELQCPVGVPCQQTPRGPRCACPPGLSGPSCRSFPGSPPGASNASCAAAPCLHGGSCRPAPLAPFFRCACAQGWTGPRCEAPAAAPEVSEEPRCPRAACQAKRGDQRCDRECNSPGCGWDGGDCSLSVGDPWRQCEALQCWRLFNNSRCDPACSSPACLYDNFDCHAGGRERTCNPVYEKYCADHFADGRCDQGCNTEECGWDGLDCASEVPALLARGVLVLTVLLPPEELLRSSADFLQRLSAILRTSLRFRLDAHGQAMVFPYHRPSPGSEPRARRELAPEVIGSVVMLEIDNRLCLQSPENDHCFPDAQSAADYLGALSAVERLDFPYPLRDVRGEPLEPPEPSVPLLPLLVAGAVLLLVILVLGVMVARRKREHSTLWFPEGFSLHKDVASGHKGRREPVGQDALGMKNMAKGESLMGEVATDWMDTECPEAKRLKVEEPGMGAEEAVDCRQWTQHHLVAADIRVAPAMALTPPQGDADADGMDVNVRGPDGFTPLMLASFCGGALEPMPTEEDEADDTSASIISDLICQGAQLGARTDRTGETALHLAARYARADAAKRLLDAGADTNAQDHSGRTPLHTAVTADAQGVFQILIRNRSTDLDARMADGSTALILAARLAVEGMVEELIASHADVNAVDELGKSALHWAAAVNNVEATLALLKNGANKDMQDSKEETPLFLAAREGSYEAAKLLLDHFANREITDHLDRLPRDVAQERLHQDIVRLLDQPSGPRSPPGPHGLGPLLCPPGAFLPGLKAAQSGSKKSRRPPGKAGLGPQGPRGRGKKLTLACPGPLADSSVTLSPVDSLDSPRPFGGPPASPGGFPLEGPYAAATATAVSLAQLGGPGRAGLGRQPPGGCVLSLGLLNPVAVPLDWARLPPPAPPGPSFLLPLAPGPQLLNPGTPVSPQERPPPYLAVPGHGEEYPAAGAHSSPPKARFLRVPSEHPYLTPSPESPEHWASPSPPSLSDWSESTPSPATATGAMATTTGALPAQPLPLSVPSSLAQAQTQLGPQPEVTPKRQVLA

[10] = small-molecule microarray binders of probe aEGFR, primary screen, biochemical, biotinylated probe, 635/667 nm fluorescence (AID 1097); settings: higher = more signal;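 note: probe is a biotinylated anti-EGFR antibody binding compounds printed on slides; score combines fluorescence near 667 nm and signal to noise of each spot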
[11] = tested on: Plasmodium falciparum Sir2 (PF13_0152, Sir2A); assay: pfSir2 binders on small-molecule microarrays, primary screen, biochemical, small-molecule microarray, 635 nm fluorescence (AID 1098); settings: small-molecule microarray binding, fluorescence 635 nm; higher = more signal;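 note: score merges spot fluorescence intensity with its signal-to-noise ratio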
[12] = small-molecule microarray binders of probe aDKK1, primary screen, biochemical, biotinylated probe, 635/667 nm fluorescence (AID 1099); settings: higher = more signal;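 note: score merges 667nm spot fluorescence with signal to noise across triplicate slides; reference of the scale not given here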
[13] = small-molecule microarray binders of probe aCHRDL2, primary screen, biochemical, biotinylated probe, 635/667 nm fluorescence (AID 1100); settings: higher = more signal
[14] = splicing luciferase reporter signal modulators, primary screen, spliceosome inhibition project, cell-based, HEK293, splice +/- reporter (AID 1101); settings: luminescence, 24 h, higher = more signal, called active from +8 up or from −8 down;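 note: HEK293 cells carrying a splicing-competent luciferase reporter gene; test concentration not given here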
[15] = molecular target: Fibroblast growth factor 10 (Homo sapiens) (UniProt O15520); assay: FGF10 binders on small-molecule microarrays, primary screen, biochemical, small-molecule microarray, 635 nm fluorescence (AID 1102); settings: FGF10 binding, fluorescence 635 nm, higher = more signal
Chain of Fibroblast growth factor 10 (Homo sapiens) (O15520 whole entry, looked up): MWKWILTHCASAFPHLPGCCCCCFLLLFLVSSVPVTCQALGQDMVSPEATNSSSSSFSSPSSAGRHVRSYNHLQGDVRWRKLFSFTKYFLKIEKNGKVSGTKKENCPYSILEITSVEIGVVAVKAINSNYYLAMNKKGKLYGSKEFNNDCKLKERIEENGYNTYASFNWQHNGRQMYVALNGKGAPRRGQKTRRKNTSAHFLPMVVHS

[16] = tested on: glycogen synthase kinase-3 (GSK3A per assay name; protocol says GSK3B); assay: GSK3 binders on small-molecule microarrays, primary screen, biochemical, small-molecule microarray, 635 nm fluorescence, GSK3A (AID 1103); settings: small-molecule microarray binding, fluorescence 635 nm; higher = more signal; note: the record names both GSK3A and GSK3B
[17] = molecular target: Epidermal growth factor receptor (Homo sapiens) (UniProt P00533); assay: EGFR binders on small-molecule microarrays, primary screen, biochemical, small-molecule microarray, 635 nm fluorescence (AID 1104); settings: EGFR binding, higher = more signal;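 note: score merges 667 nm emission intensity with spot signal to noise over triplicate slides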
Chain of Epidermal growth factor receptor (Homo sapiens) (P00533 whole entry, looked up): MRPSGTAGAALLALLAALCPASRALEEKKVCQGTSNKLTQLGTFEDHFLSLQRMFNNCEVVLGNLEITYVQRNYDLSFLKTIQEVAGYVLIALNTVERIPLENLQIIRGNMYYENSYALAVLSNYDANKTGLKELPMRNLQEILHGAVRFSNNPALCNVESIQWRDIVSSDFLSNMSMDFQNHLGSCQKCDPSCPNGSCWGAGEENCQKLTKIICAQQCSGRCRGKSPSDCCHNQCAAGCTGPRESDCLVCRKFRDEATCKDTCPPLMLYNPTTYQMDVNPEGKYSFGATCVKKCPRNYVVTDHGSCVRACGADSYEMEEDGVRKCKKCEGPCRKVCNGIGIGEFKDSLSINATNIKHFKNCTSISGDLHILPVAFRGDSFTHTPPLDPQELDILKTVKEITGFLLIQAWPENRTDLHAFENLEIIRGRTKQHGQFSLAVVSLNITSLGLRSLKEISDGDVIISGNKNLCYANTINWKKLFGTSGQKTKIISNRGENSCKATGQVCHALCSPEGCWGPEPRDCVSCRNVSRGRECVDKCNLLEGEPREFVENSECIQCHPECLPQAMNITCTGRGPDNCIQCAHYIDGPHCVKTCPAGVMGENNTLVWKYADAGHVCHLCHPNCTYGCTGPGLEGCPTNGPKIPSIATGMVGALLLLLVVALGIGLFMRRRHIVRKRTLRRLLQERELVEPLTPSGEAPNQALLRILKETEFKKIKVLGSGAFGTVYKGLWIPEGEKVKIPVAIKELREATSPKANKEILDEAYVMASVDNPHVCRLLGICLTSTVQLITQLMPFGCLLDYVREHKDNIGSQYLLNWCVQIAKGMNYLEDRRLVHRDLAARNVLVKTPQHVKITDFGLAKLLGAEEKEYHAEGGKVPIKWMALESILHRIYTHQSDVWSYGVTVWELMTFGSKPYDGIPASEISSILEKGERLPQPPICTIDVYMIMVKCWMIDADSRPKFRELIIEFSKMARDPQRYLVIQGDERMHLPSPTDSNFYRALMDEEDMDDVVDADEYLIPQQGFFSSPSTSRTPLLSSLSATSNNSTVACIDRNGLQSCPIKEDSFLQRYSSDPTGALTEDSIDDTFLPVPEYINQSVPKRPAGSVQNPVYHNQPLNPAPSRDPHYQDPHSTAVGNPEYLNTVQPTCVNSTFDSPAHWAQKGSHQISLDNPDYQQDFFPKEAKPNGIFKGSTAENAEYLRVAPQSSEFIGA

[18] = molecular target: Follistatin-related protein 3 (Homo sapiens) (UniProt O95633); assay: FSTL3 binders on small-molecule microarrays, primary screen, biochemical, small-molecule microarray, 635 nm fluorescence (AID 1105); settings: FSTL3 binding, higher = more signal;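 note: score merges emission near 667 nm and signal to noise per printed spot across three slides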
Chain of Follistatin-related protein 3 (Homo sapiens) (O95633 whole entry, looked up): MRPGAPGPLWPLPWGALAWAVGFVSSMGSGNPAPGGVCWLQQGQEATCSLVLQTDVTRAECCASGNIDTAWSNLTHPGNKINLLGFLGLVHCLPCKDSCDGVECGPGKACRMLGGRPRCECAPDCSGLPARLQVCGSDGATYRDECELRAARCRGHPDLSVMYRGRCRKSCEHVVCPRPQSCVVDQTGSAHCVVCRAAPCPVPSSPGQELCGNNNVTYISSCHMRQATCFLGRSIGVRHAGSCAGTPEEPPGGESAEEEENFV

[19] = molecular target: Dickkopf-related protein 1 (Homo sapiens) (UniProt O94907); assay: DKK1 binders on small-molecule microarrays, primary screen, biochemical, small-molecule microarray, 635 nm fluorescence scan (AID 1106); settings: DKK1 binding, higher = more signal;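 note: score merges emission near 667 nm with signal to noise over three replicate slides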
Chain of Dickkopf-related protein 1 (Homo sapiens) (O94907 whole entry, looked up): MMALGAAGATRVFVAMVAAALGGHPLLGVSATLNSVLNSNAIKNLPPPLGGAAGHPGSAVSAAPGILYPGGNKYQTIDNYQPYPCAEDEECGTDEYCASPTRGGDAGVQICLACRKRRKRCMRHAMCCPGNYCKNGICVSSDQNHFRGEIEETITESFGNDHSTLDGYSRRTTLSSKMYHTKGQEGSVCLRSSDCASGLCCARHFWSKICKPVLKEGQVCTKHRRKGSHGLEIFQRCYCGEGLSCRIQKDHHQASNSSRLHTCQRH

[20] = tested on: Inhibin beta A chain (activin A); assay: INHBA (activin A) binders on microarrays, primary screen, biochemical, small-molecule microarray, 635 nm fluorescence scan (AID 1107); settings: small-molecule microarray binding, higher = more signal;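 note: mouse activin A protein probed at 4.33 µg/mL on printed slides; score merges bound-protein fluorescence near 667 nm with spot signal-to-noise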

| Structure (SMILES) | composite z-score [1] | z-score [2] | z-score [3] | z-score [4] | composite z-score [5] | z-score [6] | composite z-score [7] | composite z-score [8] | composite z-score [9] | composite z-score [10] | composite z-score [11] | composite z-score [12] | composite z-score [13] | z-score [14] | composite z-score [15] | composite z-score [16] | composite z-score [17] | composite z-score [18] | composite z-score [19] | composite z-score [20] |
| --- | --- | --- | --- | --- | --- | --- | --- | --- | --- | --- | --- | --- | --- | --- | --- | --- | --- | --- | --- | --- |
| CC(=O)OC[C@H]1O[C@H](C#CC(C)(C)C)C=C[C@@H]1OC(C)=O | 0.975 | -0.0789 (inactive) | -1.48 (inactive) | -0.589 (inactive) | 1.3 | 0.459 (inactive) | -0.177 | 0.369 | 0.695 | 0.0168 | 0.731 | 0.202 | -0.508 | 1.16 (inactive) | 0.871 | 0.225 | 0.274 | 1.31 | 0.535 | -0.209 |
| O=C1[C@H]2[C@H]3[C@H](O)[C@H](O)CC(=NOCc4ccccc4)[C@H]3CC[C@H]2C(=O)N1Cc1ccccc1 | -1 | -2.04 (inactive) | -2.07 (inactive) | -1.04 (inactive) | -0.336 | 0.582 (inactive) | -0.234 | 0.439 | 0.273 | -0.126 | 0.424 | -0.276 | -0.476 | -2.42 (inactive) | 0.185 | -0.601 | 0.486 | 0.606 | 0.737 | -0.201 |
| C=C[C@@H](C)[C@@H](O)c1ccc(O)c2ccccc12 | -1.15 and -0.5 | -5.87 (inactive) and -14.6 (active) | -19.1 (active) and -19.4 (active) | 3.53 (inactive) and 5.23 (inactive) | -0.414 and 0.384 | -0.113 (inactive) and 1.61 (inactive) | -0.239 and -0.107 | -0.803 and -0.326 | -1.25 and -0.933 | -0.321 and -0.314 | 1.02 and -0.0966 | -0.419 and -0.315 | 0.238 and 0.216 | 0.591 (inactive) and -0.814 (inactive) | -0.665 and -0.654 | -1.52 and -0.746 | -0.815 and -1.04 | -0.961 and -0.644 | -0.598 and 0.088 | 0.936 and 0.89 |
| CCOC(=O)NN=C1C[C@@H](O)[C@@H](O)[C@@H]2[C@@H]3C(=O)N(Cc4ccc5c(c4)OCO5)C(=O)[C@@H]3CC[C@@H]12 | 0.365 | 0.282 (inactive) | -0.117 (inactive) | -0.135 (inactive) | 2.14 | 0.234 (inactive) | -0.148 | 0.0857 | -0.209 | -0.148 | 0.0867 | -0.0464 | -0.331 | 0.0278 (inactive) | 0.0364 | 0.424 | 0.231 | -0.406 | 0.0071 | -0.134 |
| CO[C@H]1COC(=O)CC=C[C@@H](C)COC(=O)[C@H](CCSC)NC(=O)CC=C[C@@H]1C | 1.55 and 1.54 | 0.833 (inactive) and -0.697 (inactive) | -0.201 (inactive) and -0.712 (inactive) | 0.35 (inactive) and -0.862 (inactive) | -0.649 and -1.15 | 0.32 (inactive) and -0.145 (inactive) | -0.114 and -0.0629 | 1.64 and 2.04 | 0.593 and 0.59 | 0.49 and 0.59 | 0.536 and 0.111 | -0.51 and -0.591 | -1.59 and -2.05 | 0.191 (inactive) and -0.244 (inactive) | 1.12 and 1.16 | 1.29 and 1.3 | 1.28 and 1.69 | 1.57 and 1.49 | 2.29 and 2.22 | 0.626 and -0.119 |
| COC(=O)C1=C(C)N(Cc2ccccc2)C2=C3C(=O)CCC[C@@H]3[C@@](O)(C(=O)OC)C(=O)N2[C@@H]1c1ccccc1 | 0.749 and -0.121 | 0.494 (inactive) and -0.978 (inactive) | -1.66 (inactive) and -4.18 (inactive) | -2.01 (inactive) and -2.52 (inactive) | 0.0102 and 0.0556 | 0.821 (inactive) and 0.754 (inactive) | 0.182 and -0.0863 | 0.637 and 0.433 | 0.602 and -0.239 | -0.177 and 0.108 | 0.464 and -0.773 | 0.0021 and -0.0015 | -0.334 and -0.299 | 0.732 (inactive) and -1.28 (inactive) | 0.887 and 0.389 | 0.379 and 0.224 | 0.459 and 0.433 | 0.843 and 0.284 | 0.641 and 0.516 | 0.177 and 0.506 |
| COC(=O)[C@@]1(Cc2ccc(F)cc2)[C@H]2c3cc(C(=O)N4CCCC4)n(Cc4c(CO)[nH]cc(C)c4=O)c3C[C@H]2CN1C(=O)c1ccccc1 | 0.519 and 0.355 | 0.786 (inactive) and 1.14 (inactive) | 1.36 (inactive) and 1.39 (inactive) | 0.925 (inactive) and 1.59 (inactive) | 3.29 and 3.28 | -0.633 (inactive) and -0.87 (inactive) | 1.33 and 0.155 | 0.0162 and -0.629 | 0.335 and 0.422 | 0.985 and 0.0594 | 1.47 and 1.53 | 2.17 and -0.115 | 1.29 and 0.955 | -1.48 (inactive) and -0.107 (inactive) | 0.822 and 0.461 | -0.252 and 0.368 | 0.704 and -0.2 | 0.0376 and -0.36 | -0.198 and -0.57 | 1.02 and 1.31 |
| CC(C)[Si]1(C(C)C)OCc2cc(CCCc3cc4c(c(CCc5ccccc5)n3)[Si](C(C)C)(C(C)C)OC4)nc(CCc3ccccc3)c21 | 0.393 and 0.722 | 0.873 (inactive) and 0.702 (inactive) | -19.7 (active) and 0.733 (inactive) | -1.25 (inactive) and 0.323 (inactive) | 0.227 and 0.364 | 2.13 (inactive) and -1.16 (inactive) | -0.128 and -0.0479 | -0.0022 and 0.42 | -0.604 and 0.721 | -0.157 and -0.0594 | -1.24 and 0.202 | -0.181 and -0.246 | 0.057 and -0.55 | -1.52 (inactive) and 0.459 (inactive) | -0.0405 and 0.57 | -0.0221 and 0.559 | 0.327 and 0.456 | -0.291 and 0.745 | -0.106 and 0.458 | 0.557 and 0.0127 |
